Screening results deposited in PubChem BioAssay by several laboratories.
The list is not random: actives were taken first. Their share in the collection is about 2.3%.
iPSC survival up: enhancers of human iPSC single-cell survival. hiPSC single-cell survival, ATPlite luminescence; 100% = ROCK inhibitor wells, 0% = DMSO. survival enhancement, % at 20 µM. 360,000 tested, 0.044% active. AID 602274; in the data active means survival enhancement above about 18%;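 further: cells exposed to compounds for 16 hours before the ATP read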
LGR2 inh: blocks bursicon-induced cAMP signaling via Drosophila LGR2; HEK293 LGR2, CRE-luciferase, bursicon-stimulated, 4 h; inhibition, % at 9.99 µM; 380,000 tested, 0.35% active;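 active means drop in luminescence signal, shown as inhibition above about 50% in the replicate tests, limit read from the data, passing the limit was not always enough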;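 further: agonist challenge used bursicon conditioned medium at about half maximal strength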
HIF-2a inh: blocks HIF-2a reporter activity; 360,000 tested, 0.72% active; 786-0 RCC cells HIF-2a reporter, luciferase luminescence, overnight; AID 624352; inhibition, % at 18.8 µM;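 active means inhibition of the luminescence signal of 40% or more relative to plate controls, in a single-dose primary screen at 18.75 µM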
TWEAK-Fn14 inh: blocks TWEAK-Fn14 interaction in a reporter cell assay; TWEAK-stimulated Fn14 reporter cells, luciferase luminescence, 8 h; inhibition, % at 10 µM; 360,000 tested, 2% active; AID 1159606; in the data active means inhibition above about 50%
KKLEB tox: CF airway cell cytotoxicity counter-screen | activity change (cytotoxicity), % at 5 µM | 360,000 tested, 0.36% active | KKLEB CF airway cells viability, ATPlite luminescence, overnight; stronger effect = lower value; cells stimulated with P. aeruginosa culture filtrate;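 active means corrected activity change at or below -50% at 5 µM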
CF NFkB block: blocks PAF-induced NF-kB reporter in cystic fibrosis cells. inhibition, % at 5 µM. KKLEB NF-kB-GFP reporter, GFP fluorescence overnight. 360,000 tested, 0.86% active;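 active means at least 50% inhibition at 5 µM, scaled per plate between neutral and stimulator controls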;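 further: PAF is a Pseudomonas aeruginosa culture filtrate used as stimulus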
Mdm2-MdmX confirm: Mdm2/MdmX (human) interaction inhibition, confirmed; inhibition, % at 8 µM; AID 504601; SaOS-2 split-luciferase Mdm2/MdmX complementation, luminescence; 740 tested, 99% active; shares compounds with HIF-2a inh;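 active means mean inhibition of the luminescence signal across two replicates at or above 26 percent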
HIF-2a conf: confirmation of HIF-2a inhibitors; 786-0 RCC cells, HIF-2a luciferase reporter luminescence, overnight; shares compounds with HIF-2a inh; inhibition, % at 18.8 µM; AID 651580; 1,800 tested, 56% active;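 active means mean inhibition across four replicates of at least 40 percent at the single tested concentration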
HIF-1a cs: inhibits HIF-1a reporter, a counter-screen for HIF-2a inhibitors; shares compounds with HIF-2a inh; AID 651589; inhibition, % at 18.8 µM; 1,800 tested, 72% active; MiaPaCa-2 HIF-1a luciferase reporter, desferoxamine, overnight;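 active means mean inhibition of the reporter signal across four replicates at the single tested dose of 50% or more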
Hits are given with their value; n = inactive; x = no result shown.

SMILES | iPSC survival up | LGR2 inh | HIF-2a inh | TWEAK-Fn14 inh | KKLEB tox | CF NFkB block | HIF-2a conf | HIF-1a cs | others
Cc1csc(NC(=O)CCc2c(C)nc3cc(-c4ccc(Cl)cc4)nn3c2C)n1 | n | n | 81 | 62 | n | n | 92 | 54
O=C(Nc1ccc(NC(=S)NC(=O)c2ccco2)cc1)c1ccc(Br)cc1 | n | n | 57 | n | n | n | 64 | n
CCCn1c(CC)nc([N+](=O)[O-])c1S(=O)(=O)c1ccccc1 | n | x | 46 | n | n | 52 | n | n
COc1cc(C(C)=O)ccc1OCC(O)CN1CCN(c2ccccc2)CC1 (stereo not drawn) | n | n | n | n | n | n | x | x
CNC[C@H]1Oc2ccc(NC(=O)Nc3cccc4ccccc34)cc2C(=O)N([C@@H](C)CO)C[C@H]1C | x | n | x | x | x | x | x | x
CCC(=O)Nc1ccc2c(c1)C(=O)N(C)[C@@H]1CC[C@@H](CC(=O)NC3CCCC3)O[C@H]1CO2 | x | n | x | x | x | x | x | x
CN(C)CCNc1ncnc2c1sc1nc(N3CCOCC3)c3c(c12)CC(C)(C)SC3 | n | x | 54.0 | n | n | n | n | 80.1
COc1ccc(NS(=O)(=O)c2cccc(C(=O)Nc3ccccc3C(=O)O)c2)cc1 | n | n | n | n | n | n | x | x
CC(C)OC(=O)CSc1nc2ccccc2s1 | n | x | n | n | n | n | x | x
CCOc1ccc(NC(=O)CN(C)C(=O)c2cc(C)on2)cc1OCC | n | n | n | n | n | n | x | x
O=[N+]([O-])c1nn(-c2ccc3c(c2)OCCO3)n(O)c1=Nc1ccc(Cl)cc1 | n | n | 61.0 | 100.5 | n | n | 76.9 | 100.5
Cc1ccc(N=Nc2ccc(O)c3ncccc23)cc1 | n | x | n | n | n | n | x | x
CC(=O)OC1CC2C(C)(C)C(=O)C=CC2(C)C2CCC3(C)C(c4ccoc4)OC(=O)C4OC43C12C (stereo not drawn) | n | n | 45 | n | n | n | 42 | 59
COc1ccc2c(c1)/C(=C\c1cccc(/C=C3/C(=O)Nc4ccc(OC)cc43)n1)C(=O)N2 | n | 74 | 90 | 100 | n | 83 | 98 | 107
CCCc1cc(=O)[nH]c(SCC(=O)N2N=C(c3ccc(Cl)cc3)CC2c2ccco2)n1 (stereo not drawn) | n | n | 40 | 69 | n | n | n | 82
CN(C)c1ccc(CNn2cnnc2SCc2ccc(F)cc2)cc1 | n | x | n | n | n | n | x | x
S=C(c1ccc(-c2ccccc2)cc1)N1CCOCC1 | n | n | 86.2 | n | n | n | 89.2 | 53.5
O=C(O)c1ccc(NC2=C(Cl)C(=O)c3ccccc3C2=O)cc1 | n | n | 93.9 | n | -88.9 | 92.4 | x | x | Mdm2-MdmX confirm=101.3
CNC(=O)C[C@H]1CC[C@@H]2[C@H](COc3ccc(NC(=O)NCc4ccccc4)cc3C(=O)N2C)O1 | x | n | x | x | x | x | x | x
Cc1ccc(N=c2c([N+](=O)[O-])nn(-c3ccc4c(c3)OCCO4)n2O)cc1F | n | n | 70.2 | 99.8 | n | n | 83.6 | 94.4
CC(=O)c1c(C)[nH]c(C(=O)OCC(=O)Nc2cc(S(=O)(=O)N3CCCC3)ccc2Cl)c1C | n | n | n | n | n | n | x | x
CCCN(CCC)CCCNC(=O)CC(C(=O)N1CCc2ccccc21)n1ccnc1 (stereo not drawn) | n | x | n | n | n | n | x | x
NC(=O)COC(=O)CCCSc1nc2ccccc2s1 | n | n | 56.7 | 54.0 | n | n | 76.1 | n
